The values below come from PubChem BioAssay (EPA / NIEHS).

Activity calls are given as the source filed them. How the source made its calls: active means hit-call score of the fitted dose curve at least 0.9, where 1 is the maximum; inactive means score below 0.9.

Experiment [1] in a line: ATG_CRE_CIS: Attagene CIS-FACTORIAL HepG2 Assay for human cAMP Responsive Element (CRE) binding protein 3 (AID 2282926). The conditions noted are these: HepG2 CRE cis-reporter, Attagene multiplexed mRNA; actives raise or lower the signal. The essentials:
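Human liver HepG2, transient MRTU transfection, 24 h compound exposure. Total RNA → oligo(dT) RT → PCR → 6-FAM primer extension → HpaI cut → CE. Activity called both directions vs DMSO.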

Experiment [2] concerns the target CCAAT/enhancer-binding protein beta (Homo sapiens) (UniProt P17676). The experiment can be described thus: ATG_C_EBP_CIS: Attagene CIS-FACTORIAL HepG2 Assay for human CCAAT/Enhancer Binding Protein (C/EBP) beta (AID 2282927). As to conditions: HepG2 Attagene cis-factorial transcription factor reporter; actives raise or lower the signal. The essentials: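 Transiently transfected HepG2 (MRTU library, endogenous TF-driven promoters); 24 h dosing; total RNA → oligo(dT) RT → PCR → 6-FAM primer extension → HpaI digest → CE; fit bidirectionally vs DMSO.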

Experiment [3] is described as follows: ATG_CMV_CIS: Attagene CIS-FACTORIAL HepG2 Assay for human CMV (Internal Marker) (AID 2282928).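 Further: endpoint acts as a background internal control marker rather than a target.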 As to conditions: HepG2 CMV promoter reporter, transcription factor profiling; actives raise or lower the signal. The essentials:
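After transient transfection of HepG2 with reporter transcription units driven by cis-regulatory promoters, cells receive test chemical for 24 h. Labeled reporter amplicons, digested with HpaI, are sized and quantified by capillary electrophoresis against DMSO.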

Experiment [4] can be described thus: ATG_DR4_LXR_CIS: Attagene CIS-FACTORIAL HepG2 Assay for human Liver X Receptor (LXR), DR4 submotif (AID 2282929). The conditions noted are these: HepG2 Attagene DR4 cis-reporter, mRNA transcription; actives raise or lower the signal. The essentials:
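The endpoint is DR4-element-driven reporter transcripts after 24 h chemical exposure of transfected HepG2 cells. These were measured via RT-PCR and capillary electrophoresis, and gain or loss of signal was fitted relative to DMSO controls.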

Experiment [5] has as its target Aryl hydrocarbon receptor (Homo sapiens) (UniProt P35869). Briefly: ATG_Ahr_CIS: Attagene CIS-FACTORIAL HepG2 Assay for human Aryl Hydrocarbon Receptor (Ahr) (AID 2282930). As to conditions: HepG2 AhR cis-factorial reporter transcription; actives raise or lower the signal. The essentials:
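Read-out: reporter mRNA quantified by RT-PCR with fluorescent primer extension and capillary electrophoresis. Human HepG2 liver cells carried transfected cis-promoter reporter units and were exposed to chemical for 24 h; gain or loss fitted relative to DMSO.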

The nature of experiment [6]: ATG_AP_1_CIS: Attagene CIS-FACTORIAL HepG2 Assay for human Activator Protein 1 (AP-1) (AID 2282931). The conditions noted are these: HepG2 Attagene cis-factorial AP-1 reporter mRNA; actives raise or lower the signal. The essentials: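 Readout is reporter transcript level from endogenous transcription factor activity, quantified by RT-PCR with fluorescent primer extension and capillary electrophoresis. Transiently transfected HepG2 cells, 24 h exposure. Curves fitted both directions versus DMSO.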

Experiment [7] in a line: ATG_AP_2_CIS: Attagene CIS-FACTORIAL HepG2 Assay for human Activator Protein 2 (AP-2) (AID 2282932). The conditions noted are these: HepG2 AP-2 cis-reporter, Attagene transcription factor profiling; actives raise or lower the signal. The essentials: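 Multiplexed mRNA reporter assay in HepG2: cis-regulated units report endogenous factor activity after 24 h treatment. Fluorescence from capillary electrophoresis of RT-PCR products gives the signal, with DMSO as baseline.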

A short description of experiment [8]: ATG_BRE_CIS: Attagene CIS-FACTORIAL HepG2 Assay for human Bone Morphogenetic Protein (BMP) Response Element (BRE) (AID 2282933). As to conditions: HepG2 BMP response element reporter, Attagene transcription factor profiling; actives raise or lower the signal. The essentials:
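Read-out: reporter mRNA induction quantified by RT-PCR and capillary electrophoresis after 24 h chemical exposure of transfected HepG2 cells. Endogenous factor activity on the BMP response element; gain or loss fitted against DMSO baseline.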

Experiment [9] addresses Transcription factor E2F1 (Homo sapiens) (UniProt Q01094). Briefly: ATG_E2F_CIS: Attagene CIS-FACTORIAL HepG2 Assay for human E2F Transcription Factor 1 (AID 2282935). As to conditions: HepG2 Attagene cis-reporter, E2F reporter RNA transcripts; actives raise or lower the signal. The essentials: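 Measures reporter transcript levels via RT-PCR with capillary electrophoresis detection in HepG2 cells harboring cis-regulated reporter units; 24 h post-dose; bidirectional curve fitting with DMSO as baseline.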

Experiment [10] can be described thus: ATG_E_Box_CIS: Attagene CIS-FACTORIAL HepG2 Assay for human Enhancer Box (E-box) (AID 2282936). The conditions noted are these: HepG2 E-box cis-reporter transcription, actives raise or lower the signal. The essentials: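 First, HepG2 cells receive multiple cis-regulated reporter constructs by transient transfection. Next, chemicals are applied for 24 h. Finally, reporter mRNA is quantified via RT-PCR and capillary electrophoresis, with DMSO as baseline.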

Experiment [11] is described as follows: ATG_EGR_CIS: Attagene CIS-FACTORIAL HepG2 Assay for human Early Growth Response 1 (EGR1) (AID 2282938). The conditions noted are these: HepG2 Attagene CIS-FACTORIAL EGR reporter mRNA; actives raise or lower the signal. The essentials: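 After 24 h compound exposure, RNA from reporter-transfected HepG2 cells was reverse-transcribed, PCR-amplified, fluorescently labelled and resolved by capillary electrophoresis. EGR1 reporter transcript changes, up or down, were fitted against DMSO, reflecting endogenous transcription-factor activity.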

A short description of experiment [12]: ATG_M_19_CIS: Attagene CIS-FACTORIAL HepG2 Assay for M19 Transcription Factor (Internal Marker) (AID 2282939). As to conditions: HepG2 Attagene CIS-FACTORIAL M19 internal marker reporter; actives raise or lower the signal. The essentials: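 Readout: fluorescent reporter-transcript fragments by capillary electrophoresis after RT-PCR. Human HepG2 liver cells carried transfected MRTU constructs reporting endogenous transcription-factor activity; exposure 24 h. Gain or loss of signal fitted relative to DMSO.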

Experiment [13] is described as follows: ATG_Ets_CIS: Attagene CIS-FACTORIAL HepG2 Assay for human Erythroblast Transformation Specific (ETS) (AID 2282941). As to conditions: HepG2 ETS cis-reporter transcription, actives raise or lower the signal. The essentials:
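Human HepG2 hepatoma cells were transiently transfected with promoter-driven reporter constructs and treated for 24 hours. Reporter transcripts were quantified by RT-PCR with fluorescent primer extension; bidirectional curve fitting used DMSO as reference.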

Experiment [14] has as its target Hepatocyte nuclear factor 3-beta (Homo sapiens) (UniProt Q9Y261). Briefly: ATG_FoxA2_CIS: Attagene CIS-FACTORIAL HepG2 Assay for human Forkhead box A2 (FOXA2) (AID 2282942). The conditions noted are these: HepG2 cis-reporter transcription factor activity, 24 h; actives raise or lower the signal. The essentials: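 Endogenous transcription factor activity is captured via cis-element-driven reporter transcripts in transfected HepG2. Total RNA taken at 24 h post-dosing; labelled RT-PCR products resolved by capillary electrophoresis. Gain or loss fitted versus DMSO.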

Experiment [15] can be described thus: ATG_FoxO_CIS: Attagene CIS-FACTORIAL HepG2 Assay for human Forkhead box O (FoxO) (AID 2282943). As to conditions: HepG2 Attagene cis-reporter, FoxO element, mRNA; actives raise or lower the signal. The essentials: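 Read-out: fluorescence of 6-FAM-labelled reporter cDNA fragments resolved by capillary electrophoresis. Transiently transfected HepG2 cells were dosed for 24 h; activity fitted in both directions relative to DMSO controls.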

The nature of experiment [16]: ATG_GATA_CIS: Attagene CIS-FACTORIAL HepG2 Assay for human GATA Binding Protein (AID 2282944). The conditions noted are these: HepG2 GATA cis-element reporter, Attagene multiplex mRNA; actives raise or lower the signal. The essentials: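 Read-out: fluorescent reporter mRNA fragments resolved by capillary electrophoresis after RT-PCR. Human liver HepG2 cells carried transiently transfected cis-regulated reporter constructs; chemicals incubated 24 h; gain or loss of signal fitted relative to DMSO.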

Experiment [17] in a line: ATG_GLI_CIS: Attagene CIS-FACTORIAL HepG2 Assay for human Zinc Finger Protein GLI1 (AID 2282945). The conditions noted are these: HepG2, Attagene cis-factorial reporter mRNA, GLI element; actives raise or lower the signal. The essentials:
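Transiently transfected HepG2 cells report endogenous transcription factor activity via cis-element-driven reporter units. After 24 h compound exposure, reporter mRNA was measured by RT-PCR with capillary electrophoresis; bidirectional fitting against DMSO baseline.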

Experiment [18] is described as follows: ATG_M_61_CIS: Attagene CIS-FACTORIAL HepG2 Assay for M61 Transcription Factor (Internal Marker) (AID 2282937). As to conditions: HepG2 Attagene CIS-FACTORIAL M61 internal marker reporter; actives raise or lower the signal. The essentials:
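Readout is reporter mRNA by RT-PCR, fluorescent primer extension and capillary electrophoresis, with gain or loss fitted relative to DMSO. Transfected HepG2 cells carrying endogenous-TF-driven cis reporters were exposed to chemicals for 24 hours.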

A short description of experiment [19]: ATG_ERE_CIS: Attagene CIS-FACTORIAL HepG2 Assay for Estrogen Response Element (ERE) (AID 2282940). The conditions noted are these: HepG2 ERE cis-reporter, Attagene RNA transcript; actives raise or lower the signal. The essentials: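 Readout: reporter mRNA induction by RT-PCR, FAM-labelled primer extension, HpaI digestion and capillary electrophoresis, 24 h after dosing transfected HepG2 cells. Endogenous transcription factors act on cis-element-regulated reporters. Gain or loss fitted against DMSO.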

For experiment [20], the target named is Retinoic acid receptor alpha (Homo sapiens) (UniProt P10276). Briefly: ATG_DR5_RAR_CIS: Attagene CIS-FACTORIAL HepG2 Assay for human Retinoic Acid Receptor Alpha (RARE), DR5 submotif (AID 2282934). As to conditions: HepG2 Attagene cis-factorial RARE DR5 reporter, mRNA; actives raise or lower the signal. The essentials:
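Read-out: DR5-driven reporter transcript measured by RT-PCR, 6-FAM primer extension, HpaI digest and capillary electrophoresis. Human HepG2 liver cells carry transiently transfected cis-element reporter constructs; dosing lasts 24 h. Gain or loss of signal fitted against DMSO baseline.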

Hepatocyte nuclear factor 3-beta (Homo sapiens), sequence (Q9Y261 whole entry, looked up): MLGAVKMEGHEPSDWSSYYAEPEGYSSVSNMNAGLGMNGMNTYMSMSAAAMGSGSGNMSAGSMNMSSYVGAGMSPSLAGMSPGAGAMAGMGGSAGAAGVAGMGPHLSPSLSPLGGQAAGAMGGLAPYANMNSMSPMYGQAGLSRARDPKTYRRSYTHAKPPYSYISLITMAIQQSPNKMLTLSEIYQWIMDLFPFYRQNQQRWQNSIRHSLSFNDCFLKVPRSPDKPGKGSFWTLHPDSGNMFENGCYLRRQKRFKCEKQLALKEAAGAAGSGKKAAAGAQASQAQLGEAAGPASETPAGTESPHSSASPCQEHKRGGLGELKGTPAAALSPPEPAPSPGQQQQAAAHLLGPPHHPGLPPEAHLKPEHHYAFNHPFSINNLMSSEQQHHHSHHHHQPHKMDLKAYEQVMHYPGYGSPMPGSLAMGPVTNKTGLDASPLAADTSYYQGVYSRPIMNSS
Aryl hydrocarbon receptor (Homo sapiens), sequence (P35869 whole entry, looked up): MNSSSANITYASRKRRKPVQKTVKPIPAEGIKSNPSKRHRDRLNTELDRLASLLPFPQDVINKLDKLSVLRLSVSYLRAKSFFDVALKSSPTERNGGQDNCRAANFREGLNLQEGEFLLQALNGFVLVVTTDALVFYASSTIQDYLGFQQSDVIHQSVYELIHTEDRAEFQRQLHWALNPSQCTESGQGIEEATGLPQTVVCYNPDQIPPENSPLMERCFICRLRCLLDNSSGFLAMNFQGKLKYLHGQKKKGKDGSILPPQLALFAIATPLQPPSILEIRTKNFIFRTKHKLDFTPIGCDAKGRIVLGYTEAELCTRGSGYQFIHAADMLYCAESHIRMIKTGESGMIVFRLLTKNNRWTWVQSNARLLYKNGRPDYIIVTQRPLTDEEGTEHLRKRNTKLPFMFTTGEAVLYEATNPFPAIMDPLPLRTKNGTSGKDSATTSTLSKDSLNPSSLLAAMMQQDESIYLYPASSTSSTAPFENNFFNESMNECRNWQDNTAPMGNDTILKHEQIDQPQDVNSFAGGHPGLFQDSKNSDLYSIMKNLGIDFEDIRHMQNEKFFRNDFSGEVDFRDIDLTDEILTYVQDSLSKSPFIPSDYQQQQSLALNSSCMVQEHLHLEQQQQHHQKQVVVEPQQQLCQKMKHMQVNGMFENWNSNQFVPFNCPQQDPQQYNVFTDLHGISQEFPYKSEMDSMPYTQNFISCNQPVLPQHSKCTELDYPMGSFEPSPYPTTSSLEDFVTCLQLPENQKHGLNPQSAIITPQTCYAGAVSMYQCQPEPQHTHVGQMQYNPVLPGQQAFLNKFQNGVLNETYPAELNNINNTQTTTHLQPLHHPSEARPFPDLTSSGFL
Transcription factor E2F1 (Homo sapiens), sequence (Q01094 whole entry, looked up): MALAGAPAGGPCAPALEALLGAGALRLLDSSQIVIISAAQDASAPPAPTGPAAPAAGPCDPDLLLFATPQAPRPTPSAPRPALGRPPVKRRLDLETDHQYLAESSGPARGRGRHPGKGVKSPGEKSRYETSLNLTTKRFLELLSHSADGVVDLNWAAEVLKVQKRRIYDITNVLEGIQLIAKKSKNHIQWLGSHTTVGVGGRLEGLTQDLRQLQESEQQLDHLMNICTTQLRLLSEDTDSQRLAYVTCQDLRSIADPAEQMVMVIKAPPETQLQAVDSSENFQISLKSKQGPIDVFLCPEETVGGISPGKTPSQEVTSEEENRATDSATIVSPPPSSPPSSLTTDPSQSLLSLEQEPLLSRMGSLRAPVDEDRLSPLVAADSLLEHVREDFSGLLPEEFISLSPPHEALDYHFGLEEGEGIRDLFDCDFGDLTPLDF
CCAAT/enhancer-binding protein beta (Homo sapiens), sequence (P17676 whole entry, looked up): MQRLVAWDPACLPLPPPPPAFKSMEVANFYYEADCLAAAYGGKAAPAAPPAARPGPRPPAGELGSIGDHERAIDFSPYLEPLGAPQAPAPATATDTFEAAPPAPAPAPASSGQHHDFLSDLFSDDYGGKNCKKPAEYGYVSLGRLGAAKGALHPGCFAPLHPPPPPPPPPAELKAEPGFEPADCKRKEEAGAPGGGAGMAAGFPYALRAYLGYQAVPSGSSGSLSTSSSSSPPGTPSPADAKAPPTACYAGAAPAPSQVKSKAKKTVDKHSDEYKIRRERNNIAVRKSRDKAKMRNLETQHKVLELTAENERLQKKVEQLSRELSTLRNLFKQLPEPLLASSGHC
Retinoic acid receptor alpha (Homo sapiens), sequence (P10276 whole entry, looked up): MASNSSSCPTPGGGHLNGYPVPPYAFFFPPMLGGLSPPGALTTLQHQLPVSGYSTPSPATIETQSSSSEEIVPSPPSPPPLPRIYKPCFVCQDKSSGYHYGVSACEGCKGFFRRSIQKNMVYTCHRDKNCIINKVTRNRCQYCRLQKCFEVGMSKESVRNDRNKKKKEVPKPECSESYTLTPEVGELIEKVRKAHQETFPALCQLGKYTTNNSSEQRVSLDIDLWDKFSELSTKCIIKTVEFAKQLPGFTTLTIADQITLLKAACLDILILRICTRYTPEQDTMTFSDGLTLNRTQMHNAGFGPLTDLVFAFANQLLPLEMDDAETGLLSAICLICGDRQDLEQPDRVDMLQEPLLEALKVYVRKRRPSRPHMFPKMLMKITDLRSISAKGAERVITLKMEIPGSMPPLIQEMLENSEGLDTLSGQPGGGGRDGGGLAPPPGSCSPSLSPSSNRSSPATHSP

As for `O=C(Cl)c1cccc(C(=O)Cl)c1`, the result in experiment [1], in experiment [2], in [3], in [4], in experiment [5] and in [6] was inactive. Further, the molecule was called inactive in experiment [7], in experiment [8], in experiment [9], in [10], in [11] and in [12]. Further, the molecule was classed as inactive in experiment [13], in experiment [14], in experiment [15], in experiment [16] and in experiment [17].

As for `CCC/C=C/C=O`, the molecule was classed as inactive in experiment [1], in experiment [2], in experiment [3], in experiment [4], in [5] and in experiment [6]. Further, the molecule was called inactive in [7], in experiment [8], in experiment [9], in experiment [18], in experiment [11] and in experiment [12]. Moreover, the molecule was called inactive in experiment [19], in experiment [13], in experiment [14], in experiment [15] and in experiment [16].

`CC(C)=CCC[C@H](C)CC=O`: the result in [1], in [2], in [3], in experiment [4], in experiment [5] and in experiment [6] was inactive. Besides, the call in [7], in experiment [8], in [9], in experiment [18], in [11] and in experiment [13] was inactive. In addition, the molecule was classed as inactive in experiment [14], in [15], in experiment [16] and in experiment [17].

Consider `COc1ccc(O)cc1`, for which the molecule was classed as inactive in experiment [1], in [2], in experiment [3], in [4], in [5] and in experiment [6]. Besides, the molecule was classed as inactive in experiment [7], in experiment [9], in experiment [10], in experiment [18], in experiment [11] and in experiment [12]. In addition, the call in experiment [13], in experiment [14], in [15], in [16] and in experiment [17] was inactive.

On to `C=C[C@@H](C)CCC=C(C)C`, for which the call in [1], in experiment [2], in experiment [3], in experiment [4], in [5] and in experiment [7] was inactive. The molecule was classed as inactive in [8], in experiment [20], in experiment [9], in [10], in experiment [18] and in [11]. For the same molecule, the result in experiment [12], in experiment [14], in experiment [15], in [16] and in experiment [17] was inactive.

One may read the AC50 as the concentration at which the activity in the assay is half-maximal. Take `CC1CCC(C(C)CS)CC1S` (stereo unspecified): the AC50 was 33.4 µM (active) in experiment [1], 45.9 µM (active) in experiment [5], 55.1 µM (active) in experiment [9] and 61.1 µM (active) in [16]. Moreover, the outcome in [2], in experiment [3], in experiment [4], in experiment [7], in [8] and in [20] was inactive. The outcome in experiment [10], in experiment [18], in experiment [11], in experiment [12], in experiment [13] and in experiment [14] was inactive. Further, the result in experiment [15] and in [17] was inactive.

Turning to `CCC(=O)/C=C/C1C(C)=CCCC1(C)C` (stereo unspecified), the call in experiment [1], in [2], in experiment [3], in experiment [4], in experiment [5] and in experiment [6] was inactive. Further, the outcome in [7], in experiment [9], in experiment [10], in experiment [18], in experiment [11] and in experiment [12] was inactive. The result in experiment [13], in experiment [14], in experiment [15], in [16] and in experiment [17] was inactive.

In the case of `CCCCCCCCCC=O`, the outcome in [1], in [2], in [3], in experiment [4], in experiment [5] and in [7] was inactive. Besides, the molecule was called inactive in experiment [8], in [9], in experiment [10], in experiment [18], in experiment [11] and in experiment [12]. The molecule was classed as inactive in experiment [13], in experiment [14], in experiment [15], in experiment [16] and in experiment [17].
